# Measured values: PubChem BioAssay (EPA / NIEHS)
# Records with an inconclusive call do not appear. The source made the active and inactive calls. Rule for the calls, unless noted: active = hit-call score of the fitted dose curve at least 0.9, where 1 is the maximum; inactive = score below 0.9.
# Tests used:
# [1] = target: human Retinoid X Receptor beta (RXRb), RXRB (gene 6257) (UniProt P28702); assay: ATG_RXRb_TRANS: Attagene TRANS-FACTORIAL HepG2 Assay for human Retinoid X Receptor beta (RXRb) (AID 2283013; active = hit-call score of the fitted dose curve at least 0.9, where 1 is the maximum)
# Outline: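 Transfect HepG2 with GAL4-UAS multi-reporter constructs (chimeric NR-Gal4, TRANS format); dose compound 24 h; isolate RNA, RT-PCR, FAM primer extension, HpaI digest; quantify by capillary electrophoresis; positive direction vs DMSO.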
# [2] = read-out: E-selectin (Homo sapiens) (UniProt P16581); assay: BSK_3C_Eselectin: BioMAP Diversity Plus: 3C Assay for Eselectin Biomarker Activity (AID 2283015); conditions: primary human endothelial cells (HUVEC); actives raise or lower the signal;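 for outcome: cell surface E-selectin protein quantified by ELISA 24 h after dosing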
# Outline: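 HUVEC, 3C stimulation; compound exposure 24 h; E-selectin by ELISA; gain- or loss-of-signal fitted bidirectionally vs DMSO baseline.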
# [3] = read-out: Interleukin-1 alpha (IL1a), IL1A (gene 3552); assay: BSK_BE3C_IL1a: BioMAP Diversity Plus: BE3C Assay for Interleukin-1 alpha (IL1a) Biomarker Activity (AID 2283016); conditions: primary human bronchial epithelial cells; actives raise or lower the signal
# Outline: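 BE3C primary human bronchial epithelium; cpd 24 h; IL-1a by ELISA; bidirectional fit vs DMSO; parallel SRB (0.1% SRB, 10% TCA fix, 560 nm) for cytotoxicity.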
# [4] = read-out: Monocyte Chemoattractant Protein-1 (MCP1), CCL2 (gene 6347); assay: BSK_3C_MCP1: BioMAP Diversity Plus: 3C Assay for Monocyte Chemoattractant Protein-1 (MCP1) Biomarker Activity (AID 2283017); conditions: primary human endothelial cells (HUVEC); actives raise or lower the signal
# Outline: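 HUVEC, 3C system; 24 h chemical exposure; MCP-1 by ELISA; bidirectional curve fit vs DMSO baseline.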
# [5] = read-out: Monocyte Chemoattractant Protein-1 (MCP1), CCL2 (gene 6347); assay: BSK_4H_MCP1: BioMAP Diversity Plus: 4H Assay for Monocyte Chemoattractant Protein-1 (MCP1) Biomarker Activity (AID 2283018); conditions: primary human endothelial cells (HUVEC); actives raise or lower the signal
# Outline: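 ELISA read-out of MCP-1 from human vascular endothelial primary cells taken at 24 hours after compound exposure. Activity was fitted in both directions relative to DMSO, which served as negative control.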
# [6] = read-out: Human Leukocyte Antigen - DR isotype (HLADR), HLA-DRA (gene 3122); assay: BSK_3C_HLADR: BioMAP Diversity Plus: 3C Assay for Human Leukocyte Antigen - DR isotype (HLADR) Biomarker Activity (AID 2283019); conditions: primary human endothelial cells (HUVEC); actives raise or lower the signal;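 for outcome: ELISA of cell-surface HLA-DR on HUVEC 24 h after dosing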
# Outline: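 HUVEC, 3C stimulation, 24 h post-dose; HLA-DR by ELISA; bidirectional curve fit vs DMSO baseline; gain or loss of signal scored.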
# [7] = read-out: Interleukin-8 (IL8), CXCL8 (gene 3576); assay: BSK_3C_IL8: BioMAP Diversity Plus: 3C Assay for Interleukin-8 (IL8) Biomarker Activity (AID 2283020); conditions: primary human endothelial cells (HUVEC); actives raise or lower the signal
# Outline: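 ELISA read-out of IL-8 from human umbilical vein endothelium, measured 24 h after chemical dosing. Activity is expressed relative to DMSO negative control, with both increases and decreases fitted.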
# [8] = target: human Thyroid Receptor alpha (THRa1), THRA (gene 7067) (UniProt P10827); assay: ATG_THRa1_TRANS: Attagene TRANS-FACTORIAL HepG2 Assay for human Thyroid Receptor alpha (THRa1) (AID 2283014; active = hit-call score of the fitted dose curve at least 0.9, where 1 is the maximum)
# Outline: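 Transient HepG2 transfection, NR-Gal4 chimera driving GAL4-UAS reporters; 24 h compound exposure; total RNA, oligo(dT) RT, PCR, fluorescent primer extension, capillary electrophoresis. Upward direction vs DMSO control.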
# Sequence of human Retinoid X Receptor beta (RXRb), RXRB (gene 6257) (P28702 whole entry, looked up, the tested form may be a part): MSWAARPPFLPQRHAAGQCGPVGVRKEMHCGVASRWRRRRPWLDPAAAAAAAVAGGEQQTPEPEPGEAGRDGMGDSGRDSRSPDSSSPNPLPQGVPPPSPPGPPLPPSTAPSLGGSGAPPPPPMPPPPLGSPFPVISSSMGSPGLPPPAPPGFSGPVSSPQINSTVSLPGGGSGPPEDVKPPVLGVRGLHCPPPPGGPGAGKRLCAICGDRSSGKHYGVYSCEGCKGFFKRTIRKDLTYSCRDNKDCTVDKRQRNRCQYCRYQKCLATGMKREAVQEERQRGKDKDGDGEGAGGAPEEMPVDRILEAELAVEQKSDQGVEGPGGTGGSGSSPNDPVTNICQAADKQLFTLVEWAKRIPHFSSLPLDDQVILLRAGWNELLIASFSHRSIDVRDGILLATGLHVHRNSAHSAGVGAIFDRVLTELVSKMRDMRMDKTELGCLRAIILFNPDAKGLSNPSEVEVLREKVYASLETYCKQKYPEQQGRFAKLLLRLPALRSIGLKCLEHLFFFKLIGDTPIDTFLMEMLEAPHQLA
# Sequence of human Thyroid Receptor alpha (THRa1), THRA (gene 7067) (P10827 whole entry, looked up, the tested form may be a part): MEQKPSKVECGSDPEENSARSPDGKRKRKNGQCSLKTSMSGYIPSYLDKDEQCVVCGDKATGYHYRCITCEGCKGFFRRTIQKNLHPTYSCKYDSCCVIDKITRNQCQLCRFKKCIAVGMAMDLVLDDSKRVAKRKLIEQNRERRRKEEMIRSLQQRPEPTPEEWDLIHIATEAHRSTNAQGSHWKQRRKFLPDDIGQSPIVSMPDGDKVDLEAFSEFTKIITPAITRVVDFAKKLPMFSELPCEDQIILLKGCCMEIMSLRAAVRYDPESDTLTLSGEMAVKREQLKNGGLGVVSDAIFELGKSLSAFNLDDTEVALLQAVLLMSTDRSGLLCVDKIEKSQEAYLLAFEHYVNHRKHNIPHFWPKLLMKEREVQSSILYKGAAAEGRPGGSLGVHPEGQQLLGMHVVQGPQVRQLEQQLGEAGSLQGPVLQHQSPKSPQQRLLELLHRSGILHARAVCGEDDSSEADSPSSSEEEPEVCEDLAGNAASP
# Sequence of E-selectin (Homo sapiens) (P16581 whole entry, looked up): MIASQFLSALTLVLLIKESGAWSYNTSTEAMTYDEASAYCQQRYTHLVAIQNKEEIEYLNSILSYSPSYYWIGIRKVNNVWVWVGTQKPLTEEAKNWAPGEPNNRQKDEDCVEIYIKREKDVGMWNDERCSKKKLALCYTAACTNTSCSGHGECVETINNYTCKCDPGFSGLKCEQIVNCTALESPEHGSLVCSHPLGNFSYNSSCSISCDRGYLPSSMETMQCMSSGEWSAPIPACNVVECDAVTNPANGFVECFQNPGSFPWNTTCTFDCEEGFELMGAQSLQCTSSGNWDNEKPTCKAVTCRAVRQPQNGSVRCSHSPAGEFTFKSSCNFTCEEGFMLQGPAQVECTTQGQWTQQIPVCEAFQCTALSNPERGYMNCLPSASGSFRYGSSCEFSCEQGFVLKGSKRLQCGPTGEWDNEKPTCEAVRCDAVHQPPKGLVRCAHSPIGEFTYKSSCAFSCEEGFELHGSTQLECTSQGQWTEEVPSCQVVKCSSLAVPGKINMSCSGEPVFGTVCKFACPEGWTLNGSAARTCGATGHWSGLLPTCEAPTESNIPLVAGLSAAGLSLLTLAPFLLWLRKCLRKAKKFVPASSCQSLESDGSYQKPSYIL
smiles,measurement,setting,value
CC1(C)C2=CCCC(C)(C)[C@]23CC[C@H]1C3,outcome,[1],inactive
same,AC50,[2],32.8 µM (active)
same,outcome,[3],inactive
same,AC50,[4],30.4 µM (active)
same,outcome,[5],inactive
same,AC50,[6],29.1 µM (active)
same,AC50,[7],20 µM (active)
CC=Cc1ccc(OCC)c(O)c1,outcome,[8],inactive
same,outcome,[2],inactive
same,outcome,[3],inactive
same,outcome,[4],inactive
same,outcome,[5],inactive
same,outcome,[6],inactive
same,outcome,[7],inactive
CCCCCCCC(=O)OCC(O)CO (stereo not given),outcome,[8],inactive
CCC(C)=O,outcome,[8],inactive
CC(C)CCOC(=O)c1ccccc1,outcome,[1],inactive
same,outcome,[8],inactive
CCCCCC(=O)CC,outcome,[8],inactive
CC/C=C\CCOC(=O)CC,outcome,[8],inactive
CCCCN(CCCC)C(=O)N(CCCC)CCCC,outcome,[8],inactive
same,AC50,[2],6.65 µM (active)
same,AC50,[3],8.05 µM (active)
same,AC50,[4],8.46 µM (active)
same,AC50,[5],6.41 µM (active)
same,AC50,[6],6.8 µM (active)
same,AC50,[7],4.98 µM (active)
C[C@@H]1CCN(C(=O)[C@H](CCCN=C(N)N)NS(=O)(=O)c2cccc3c2NC[C@H](C)C3)[C@@H](C(=O)O)C1,outcome,[2],inactive
same,outcome,[3],inactive
same,outcome,[4],inactive
same,outcome,[5],inactive
same,outcome,[6],inactive
same,outcome,[7],inactive
OCc1ccc(Cl)cc1Cl,outcome,[8],inactive
CC1(C)O[C@@H]2[C@@H](CO[C@@]3(COS(N)(=O)=O)OC(C)(C)O[C@@H]23)O1,outcome,[8],inactive
C=C(C)C(=O)OCC(CC)(COC(=O)C(=C)C)COC(=O)C(=C)C,AC50,[2],26.3 µM (active)
same,outcome,[3],inactive
same,outcome,[4],inactive
same,outcome,[5],inactive
same,AC50,[6],19.7 µM (active)
same,outcome,[7],inactive
CCCCCCCCCCCCCCCC(=O)OC/C=C(C)/C=C/C=C(C)/C=C/C1=C(C)CCCC1(C)C,outcome,[1],inactive
same,AC50,[2],14.3 µM (active)
same,outcome,[3],inactive
same,AC50,[4],3.97 µM (active)
same,AC50,[6],20 µM (active)
same,AC50,[7],1.13 µM (active)
COc1ccc(COC(C)=O)cc1,outcome,[8],inactive
Cc1cc(S(=O)(=O)O)ccc1N=Nc1c(O)ccc2ccccc12,outcome,[1],inactive
same,outcome,[8],inactive
COC(=O)c1ccc([N+](=O)[O-])cc1,outcome,[1],inactive
same,outcome,[8],inactive
NCC1CCCC(CN)C1 (stereo not given),outcome,[8],inactive
Cc1cc(=O)oc2cc(N(C)C)ccc12,outcome,[8],inactive
CCCCOC(=O)CCCCCCCC(=O)OCCCC,outcome,[1],inactive
same,outcome,[8],inactive
same,outcome,[2],inactive
same,outcome,[3],inactive
same,outcome,[4],inactive
same,outcome,[5],inactive
same,outcome,[6],inactive
same,outcome,[7],inactive
Cc1occc(=O)c1OC(=O)C(C)C,outcome,[8],inactive
Cc1ccc(S(=O)(=O)Oc2ccc(N=Nc3ccc(-c4ccc(N=Nc5c(O)ccc6cc(S(=O)(=O)O)cc(S(=O)(=O)O)c56)c(C)c4)cc3C)cc2)cc1,outcome,[1],inactive
same,outcome,[8],inactive
